Test results as given in PubChem BioAssay AID1159580 (chemical genetic matrix, 2015).
Hit rate of the full screen: of about 5,500 compounds, about 2,000 (36%) were called active. Inconclusive results (about 18%) are left out. Cut-off read from the data, not from the text of the source: active = normalized growth mostly below about 0.91 (no sharp cut-off); inconclusive = no clear call, values can overlap the other calls; inactive = mostly above about 0.92. The list shows a part of the results.

Test: chemical genetic growth profiling, strain panel (AID 1159580);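 note: tested at 20 µM; growth read once vehicle control cultures reached saturation at 30 °C; 1 = growth at the plate median or of vehicle wells; lower values mean less growth of the strain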
Details: S. cerevisiae deletion strains, growth OD
[1] = locus YDL101C, strain DUN1, active compounds read low
[2] = locus YHR030C, strain SLT2, active compounds read low
[3] = locus YAR019C, strain CDC15, active compounds read low
[4] = locus YBL105C, strain PKC1, active compounds read low
[5] = locus YBR135W, strain CKS1, active compounds read low
[6] = locus YBR136W, strain MEC1, active compounds read low
[7] = locus YBR160W, strain CDC28, active compounds read low
[8] = locus YDL017W, strain CDC7, active compounds read low
[9] = locus YDL028C, strain MPS1, active compounds read low
[10] = locus YDL108W, strain KIN28, active compounds read low
[11] = locus YDL132W, strain cdc53, active compounds read low
[12] = locus YDL214C, strain PRR2, active compounds read low
[13] = locus YDR052C, strain DBF4, active compounds read low
[14] = locus YDR054C, strain cdc34, active compounds read low
[15] = locus YDR226W, strain ADK1, active compounds read low
[16] = locus YDR477W, strain SNF1, active compounds read low
[17] = locus YER123W, strain YCK3, active compounds read low
[18] = locus YER133W, strain GLC7, active compounds read low
[19] = locus YFL009W, strain cdc4, active compounds read low
[20] = locus YFL029C, strain CAK1, active compounds read low
[21] = locus YFR003C, strain YPI1, active compounds read low
[22] = locus YFR019W, strain FAB1, active compounds read low
[23] = locus YFR028C, strain CDC14, active compounds read low
[24] = locus YGR040W, strain KSS1, active compounds read low
[25] = locus YGR052W, strain FMP48, active compounds read low
[26] = locus YGR092W, strain DBF2, active compounds read low
[27] = locus YHR079C, strain IRE1, active compounds read low
[28] = locus YHR082C, strain KSP1, active compounds read low
[29] = locus YHR205W, strain SCH9, active compounds read low
[30] = locus YIL147C, strain SLN1, active compounds read low
[31] = locus YJL095W, strain BCK1, active compounds read low
[32] = locus YJL128C, strain PBS2, active compounds read low
[33] = locus YJL157C, strain FAR1, active compounds read low
[34] = locus YJR016C, strain ILV3, active compounds read low
[35] = locus YJR066W, strain TOR1 (second series), active compounds read low
[36] = locus YJR066W, strain TOR1, active compounds read low
[37] = locus YKL048C, strain ELM1, active compounds read low
[38] = locus YKL067W, strain YNK1, active compounds read low
[39] = locus YKL101W, strain HSL1, active compounds read low
[40] = locus YKL193C, strain SDS22, active compounds read low
[41] = locus YKL203C, strain TOR2, active compounds read low
[42] = locus YLR113W, strain HOG1, active compounds read low
[43] = locus YLR133W, strain CKI1, active compounds read low
[44] = locus YLR403W, strain SFP1, active compounds read low
[45] = locus YML070W, strain DAK1, active compounds read low
[46] = locus YMR001C, strain CDC5, active compounds read low
[47] = locus YMR205C, strain PFK2 (second series), active compounds read low
[48] = locus YMR277W, strain FCP1, active compounds read low
[49] = locus YNL006W, strain LST8, active compounds read low
[50] = locus YNL020C, strain ARK1, active compounds read low
[51] = locus YNL161W, strain CBK1, active compounds read low
[52] = locus YNL183C, strain NPR1, active compounds read low
[53] = locus YNL207W, strain RIO2, active compounds read low
[54] = locus YNL222W, strain SSU72, active compounds read low
[55] = locus YNL307C, strain MCK1 (second series), active compounds read low
[56] = locus YOL078W, strain AVO1, active compounds read low
[57] = locus YOL136C, strain PFK27, active compounds read low
[58] = locus YOR061W, strain CKA2, active compounds read low
[59] = locus YOR119C, strain RIO1, active compounds read low
[60] = locus YOR231W, strain MKK1, active compounds read low
[61] = locus YOR329C, strain SCD5, active compounds read low
[62] = locus YPL031C, strain PHO85, active compounds read low
[63] = locus YPL153C, strain RAD53, active compounds read low
[64] = locus YPL204W, strain HRR25, active compounds read low
[65] = locus YPL209C, strain IPL1, active compounds read low
[66] = locus YPL256C, strain CLN2, active compounds read low
[67] = locus YPR025C, strain CCL1, active compounds read low
[68] = locus YPR106W, strain ISR1, active compounds read low
[69] = locus YPR111W, strain DBF20, active compounds read low
[70] = strain NNK1, active compounds read low
[71] = strain TSCII, active compounds read low

Measured: normalized growth

CCOc1ccc(/C=C(\C#N)c2cccc(Cl)c2)cc1
active: locus YDL134C, strain PPH21, active compounds read low 0.915 | locus YLR085C, strain ARP6, active compounds read low 0.723 | locus YMR307W, strain GAS1, active compounds read low 0.645
inactive: locus YAL013W, strain DEP1, active compounds read low 0.992 | locus YBR229C, strain ROT2, active compounds read low 0.995 | locus YCL061C, strain MRC1, active compounds read low 1.01 | [1] 1.01 | locus YDR150W, strain NUM1, active compounds read low 0.975 | locus YEL061C, strain CIN8, active compounds read low 0.955 | locus YGR078C, strain PAC10, active compounds read low 0.979 | [2] 0.694 | locus YHR087W, strain rtc3, active compounds read low 0.97 | locus YJL187C, strain SWE1, active compounds read low 1.01 | locus YJR043C, strain POL32, active compounds read low 1 | locus YJR075W, strain HOC1, active compounds read low 0.967 | locus YLR039C, strain RIC1, active compounds read low 0.892 | locus YLR058C, strain SHM2 (second series), active compounds read low 0.982 | locus YLR262C, strain YPT6, active compounds read low 0.952 | locus YML094W, strain GIM5, active compounds read low 0.927 | locus YMR219W, strain ESC1, active compounds read low 0.99 | locus YMR263W, strain SAP30, active compounds read low 0.987 | locus YNL153C, strain GIM3, active compounds read low 1.01 | locus YNL298W, strain CLA4 (second series), active compounds read low 0.936 | locus YNL322C, strain KRE1, active compounds read low 0.975 | locus YNR030W, strain Alg12, active compounds read low 0.928 | locus YPL055C, strain LGE1, active compounds read low 0.95 | locus YPL241C, strain CIN2, active compounds read low 0.933 | locus YPR135W, strain CTF4, active compounds read low 0.987

CS(=NC(=O)c1cccc(Cl)c1)c1ccc(OC(=O)c2ccc(Cl)cc2)cc1 (stereo not given)
inactive: [3] 0.969 | [4] 0.966 | [5] 0.97 | [6] 0.966 | [7] 0.967 | [8] 0.968 | [9] 0.964 | [1] 0.972 | [10] 0.964 | [11] 0.958 | [12] 0.958 | [13] 0.954 | [14] 0.967 | [15] 0.966 | [16] 0.972 | [17] 0.924 | [18] 0.95 | [19] 0.966 | [20] 0.966 | [21] 0.968 | [22] 0.943 | [23] 0.966 | [24] 0.96 | [25] 0.98 | [26] 0.981 | [2] 1.08 | [27] 1.1 | [28] 1.06 | [29] 1 | [30] 0.958 | [31] 0.946 | [32] 0.944 | [33] 0.949 | [34] 0.969 | [35] 0.983 | [36] 1.05 | [37] 0.945 | [38] 0.949 | [39] 0.935 | [40] 0.964 | [41] 1.02 | [42] 0.876 | [43] 0.952 | [44] 1 | [45] 0.94 | [46] 0.964 | [47] 0.934 | [48] 0.968 | [49] 0.979 | [50] 0.949 | [51] 0.971 | [52] 1.01 | [53] 0.964 | [54] 0.97 | [55] 0.982 | [56] 0.959 | [57] 0.936 | [58] 0.926 | [59] 1.01 | [60] 0.909 | [61] 0.969 | [62] 0.941 | [63] 0.968 | [64] 0.952 | [65] 0.974 | [66] 1.06 | [67] 0.968 | [68] 0.974 | [69] 0.975 | [70] 0.972 | [71] 0.965

CC(C)(C)CN/C(C#N)=C(/C#N)NCc1cccc(Cl)c1
inactive: [3] 0.993 | [4] 0.991 | [5] 0.98 | [6] 0.991 | [7] 0.991 | [8] 0.994 | [9] 0.993 | [1] 0.982 | [10] 0.997 | [11] 0.987 | [12] 0.991 | [13] 0.996 | [14] 0.991 | [15] 0.973 | [16] 0.988 | [17] 0.947 | [18] 0.988 | [19] 0.988 | [20] 0.992 | [21] 0.991 | [22] 0.99 | [23] 0.983 | [24] 0.966 | [25] 0.947 | [26] 0.871 | [2] 0.977 | [27] 0.995 | [28] 1.01 | [29] 0.896 | [30] 1 | [31] 0.883 | [32] 0.95 | [33] 0.982 | [34] 0.987 | [35] 0.97 | [36] 1 | [37] 0.986 | [38] 0.977 | [39] 0.954 | [40] 0.984 | [41] 1.04 | [42] 0.915 | [43] 0.974 | [44] 0.941 | [45] 0.965 | [46] 0.995 | [47] 0.973 | [48] 0.992 | [49] 0.978 | [50] 0.974 | [51] 0.984 | [52] 0.945 | [53] 0.98 | [54] 0.984 | [55] 0.877 | [56] 0.981 | [57] 0.955 | [58] 1 | [59] 1.04 | [60] 0.931 | [61] 0.99 | [62] 0.99 | [63] 0.988 | [64] 0.967 | [65] 0.982 | [66] 1.08 | [67] 0.986 | [68] 0.989 | [69] 0.964 | [70] 0.987 | [71] 0.985
